In the library only some 12% were active in any assay of this set; here they are far more common.
SARS PLP yeast – inhibitors of SARS-CoV papain-like protease in yeast | S. cerevisiae expressing SARS-CoV PLpro, growth rescue | Potency, µM (titrated, usually from 32.9 µM), for inactives: at the top dose activity, positive = growth rescue, usual class: activators | hit rate 0.19% among 330,000 | AID 485353; calls by dose curve; further: 0% is about no effect; nearly all actives have a fitted effect of over 55% in size
Sm TGR block – inhibitors of Schistosoma mansoni thioredoxin glutathione reductase; Q962Y6; purified TGR, DTNB reduction, TNB absorbance 405 nm; Potency, µM (series often up to 114 µM), for the others: at the top dose activity change, negative = inhibition, hits mostly inhibitors; AID 485364; hit rate 3% among 360,000; further: on the % scale 0 is the no-effect control and ±100 the full control effect; nearly all actives have a fitted effect of over 60% in size
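Kinetic colorimetric format: TGR-catalysed, NADPH-driven DTNB reduction monitored via TNB absorbance. Enzyme dispensed at 20 nM; compound exposure 15 min at room temperature before reaction start.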
Pf growth 48h – inhibits P. falciparum growth in the first generation, 48 h; P. falciparum luciferase growth in erythrocytes, 48 h; Potency, µM (top dose mostly 28.7 µM), inactives show at the top dose activity change, negative = inhibition, most hits filed as inhibitors; hit rate 5.9% among 310,000; AID 504832; further: on the % scale 0 is the no-effect control and ±100 the full control effect
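Growth was read as firefly luciferase luminescence after a 48 h, 37 C, 5% CO2 exposure of compounds to reporter-bearing P. falciparum cultures (0.1% parasitemia, 2% hematocrit final) in Albumax-supplemented RPMI 1640.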
Pf growth 96h – P. falciparum growth inhibition at 96 hour, primary screen for plastid delayed-death inhibitors; P. falciparum luciferase reporter growth, 96 h; Potency, µM (titrated, usually from 28.7 µM), without a hit: top-dose activity change, negative = inhibition, hits mostly inhibitors; hit rate 6.9% among 320,000; further: on the % scale 0 is the no-effect control and ±100 the full control effect
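Parasite growth measured via integrated firefly luciferase reporter in P. falciparum. Infected erythrocytes at 2% hematocrit, 0.05% parasitemia final were treated 96 hours at 37 C under 5% CO2, and luminescence was read.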
Starred values were filed as active, the others as inactive; ? = inconclusive; · = no result given; [ ] = another dose, or the depositor's remark. Unless noted, the call rests on the fitted dose curve; in most records, active means well fitted curve in the direction sought with a large enough effect; inconclusive means small, poorly fitted or top-dose-only effect, or another doubt; inactive means no such curve, though single readings can be large; an effect the other way counts as inactive or inconclusive. Potency means the concentration at half of the fitted maximal effect.

SMILES | SARS PLP yeast | Sm TGR block | Pf growth 48h | Pf growth 96h
O=C1N=C(N2CCN(c3cccc4ccccc34)CC2)S/C1=C/c1cccs1 | -1% | 4% | 8.3µM* | 9.3µM*
CCOC(=O)C(=O)NCC(c1cccs1)S(=O)(=O)c1ccc(C)cc1 (stereo unspecified) | -4% | -24% | -1% | ?
CCn1ncc(/C=N/N=C2\CCC3C4CCc5cc(O)ccc5C4CCC23C)c1C (stereo unspecified) | -1% | -2% | · | 1.7µM*
Cc1cc(/C=C2\C(=N)N3N=C(C(C)C)SC3=NC2=O)c(C)n1-c1ccccc1 | -4% | 8% | -2% | 12µM*
CCc1ccc(OCCSc2nc3ccccc3n2CC(=O)O)cc1 | 1% | ? | -18% | -2%
CC1CCN(C(=O)COC(=O)c2ccc3c(c2)C(=O)N(Cc2ccco2)C3=O)CC1 | 5% | ? | 2% | 40%
COc1ccc(Nc2oc(/C=C/c3ccc(OC)c(OC)c3)nc2C#N)cc1 | · | -13% | · | ·
CC(C)NC(=O)c1nn2c(C(F)(F)F)cc(-c3ccco3)nc2c1Cl | -1% | ? | 7% | ?
Cc1ccc(-c2csc3nc(SCC(=O)N(C)C)n(Cc4ccccc4)c(=O)c23)cc1 | 17% | -2% | 13µM* | ?
CCN(CCn1cccn1)Cc1cn[nH]c1-c1ccc(-c2ccccc2)cc1 | -2% | -13% | 2.9µM* | -2%
CCOC(=O)c1c(CS(=O)(=O)c2ccccc2)n(C)c2cc(Br)c(O)c(CN(C)C)c12 | 0% | -9% | 9.3µM* | 37%
c1csc(-c2cn3ccc4ccccc4c3n2)c1 | -1% | -12% | 0.26µM* | 105%
C[N+](C)(C)CC(=O)N/N=C/c1c2ccccc2cc2ccccc12 | ? | -7% | 9.3µM* | 6.6µM*
COc1ccc(NC(=O)CNC(=O)Cn2cnc3sc(C)c(C)c3c2=O)cc1OC | -3% | -8% | 1% | 10µM*
O=C(Cc1ccccc1)Nc1ccc(N2CCOCC2)cc1N1CCOCC1 | -3% | -24% | -13% | 2%
CCn1c(SCC(=O)Nc2cccc(C)c2)nc2c(c1=O)SC(C)C2 (stereo unspecified) | -8% | 7% | ? | 13µM*
OC(CNCCc1ccc(C(F)(F)F)cc1)COc1ccc2ccccc2c1 (stereo unspecified) | -23% | 3% | ? | ?
CC(=O)N1CCc2cc(S(=O)(=O)NC(CC(C)C)C(=O)NCCc3ccc(C)cc3)ccc21 (stereo unspecified) | · | -1% | · | ·
O=C(O)c1cc(S(=O)(=O)NCCOc2ccccc2)ccc1Cl | 3% | · | · | ·
O=C(CCN1C(=O)c2ccccc2C1=O)Nn1cnnc1 | 13% | 0% | -1% | 2.9µM*
COc1cc(OC)cc(C(=O)c2c(C)c(C#N)c3ccccn23)c1 | 0% | 12% | 8.3µM* | ?
Cc1ccc(-c2cc(C(=O)N(Cc3ccc(C(C)(C)C)cc3)Cc3ccco3)no2)cc1 | · | -2% | · | ·
O=C1Oc2ccccc2C(=O)C1C(CC(O)c1ccc(-c2ccc(Br)cc2)cc1)c1ccccc1 (stereo unspecified) | · | · | -3% | -25%
CCOc1cc(C(=O)NC(=S)Nc2ccc(Cl)c(C(=O)O)c2)cc(OCC)c1OCC | 1% | 32µM* | -14% | 10%
Cc1cccc(N2CC(C)Cn3c2nc2c3c(=O)n(CC(=O)O)c(=O)n2C)c1 (stereo unspecified) | · | 17% | · | ·
SMILES | SARS PLP yeast | Sm TGR block | Pf growth 48h | Pf growth 96h
C/C(CC(=O)N1CCN(C=O)CC1)=N\NC(=O)c1ccc([N+](=O)[O-])cc1 | 1% | ? | -26% | 104%
O=C(O)c1nc(-c2ccccc2)n(-c2ccccc2)n1 | 17% | 1% | -8% | 41%
CC1=C(C(=O)O)N2C(=O)[C@@H](NC(=O)[C@@H](N)c3ccc(O)cc3)[C@@H]2SC1 | · | · | 6%[12.8 µM] | 3%[12.8 µM]
CC(=O)c1c(C(=O)O)[nH]c(C(=O)O)c1C | 0% | 10µM* | 15% | -12%
O=C([O-])c1cc(-c2ccccc2)cc(-c2ccccc2)[n+]1Cc1ccccc1 | -1% | -15% | 0.52µM* | 0.52µM*
CS(=O)(=O)N1CC(C(=O)NN)Oc2ccc(Cl)cc21 (stereo unspecified) | 0% | 4% | 15% | ?
NC1=NC(=O)/C(=C/c2cccs2)S1 | 5% | 6% | -2% | ?
C=CCOC(=O)C1=C(C)OC(N)=C(C(=O)OCC)C12C(=O)N(CC(N)=O)c1ccccc12 (stereo unspecified) | 3% | 5% | -1% | 13µM*
Cc1cc(C(=O)Nc2c(C)nc3ccccn3c2=O)ccc1[N+](=O)[O-] | · | -6% | · | ·
COc1ccc(NC(=O)C(NC(=O)OC(C)(C)C)C(C)OCc2ccccc2)cc1 (stereo unspecified) | -4% | 4% | 1% | 1.7µM*

Screening data from PubChem BioAssay.
